Most compounds without a hit are left out; they make up all but 3.6% or so of the library.
APOBEC3G inh: APOBEC3G DNA deaminase inhibitors, primary screen, biochemical, fluorescence, single-stranded DNA substrate, uHTS | DNA dC->dU-editing enzyme APOBEC-3G (Homo sapiens), Q9HC16 | recombinant A3G, ssDNA deamination FAM/TAMRA fluorescence | inhibition, % at 20 µM | hit rate 0.28% among 330,000;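 active means inhibition of at least 40% at 20 µM, with no more than 30% in the related APOBEC3A deaminase screen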
PHOSPHO1 inh: PubChem AID 1565; Phosphoethanolamine/phosphocholine phosphatase (Homo sapiens), Q8TCT1; recombinant PHOSPHO1, absorbance phosphatase assay; inhibition, % at 13.3 µM; hit rate 1.1% among 290,000; in the data active means inhibition above about 60%
Target sequence (Q8TCT1 whole entry, looked up): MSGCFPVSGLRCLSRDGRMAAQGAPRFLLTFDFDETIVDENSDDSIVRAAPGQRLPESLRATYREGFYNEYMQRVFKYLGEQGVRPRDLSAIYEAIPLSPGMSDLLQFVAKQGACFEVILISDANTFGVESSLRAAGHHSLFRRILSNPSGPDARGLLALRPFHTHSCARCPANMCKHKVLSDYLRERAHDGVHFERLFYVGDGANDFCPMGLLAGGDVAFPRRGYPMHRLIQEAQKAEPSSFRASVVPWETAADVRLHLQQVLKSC
esBAF inh: Bmi1 luciferase reporter increase in mESCs, primary screen, esBAF inhibitor project, mouse ES cells, Bmi1 luciferase knock-in, single point | 24 h; 100% = twice the neutral-well signal | reporter increase, % at 12.5 µM | hit rate 2% among 350,000 | AID 602393, 2012; in the data active means activation above about 40%;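 further: a rise in the Bmi1 reporter signal indicates esBAF inhibition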
MITF TRPM1 HTS: activators of MITF-driven TRPM1 promoter reporter, primary screen, cell-based, SK-MEL-5, luciferase, single point; hit rate 0.75% among 300,000; SK-MEL-5 TRPM1-promoter luciferase, 24 h; % of positive control, neutral wells = 0; activation, % at 12.5 µM;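 active means mean activation of at least 80% with every replicate also reaching 80%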
APOBEC3A inh: APOBEC3A ssDNA deaminase inhibitors, primary screen, selectivity assay for APOBEC3G inhibitor project, biochemical, FAM/TAMRA oligo cleavage fluorescence. recombinant A3A, FAM/TAMRA ssDNA deamination fluorescence. inhibition, % at 20 µM. hit rate 0.41% among 330,000. AID 493011, 2011;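 active means at least 40% inhibition at 20 µM here, with at most 30% in a related deaminase screen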
Target sequence (P31941 whole entry, looked up): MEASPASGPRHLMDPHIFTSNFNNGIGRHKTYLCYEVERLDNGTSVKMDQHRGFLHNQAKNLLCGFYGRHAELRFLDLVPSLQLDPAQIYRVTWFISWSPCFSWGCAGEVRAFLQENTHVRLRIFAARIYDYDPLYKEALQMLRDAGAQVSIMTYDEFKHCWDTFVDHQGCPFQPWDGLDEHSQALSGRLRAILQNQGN
Wnt act: Wnt/beta-catenin pathway activators, primary screen, cell-based, plate reader, single point; AID 743398, 2014; Wnt/beta-catenin reporter cell assay, activator; hit rate 1.2% among 300,000; activation, % at 9.35 µM; in the data active means activation above about 30%, passing the limit was not always enough
A number is an active result; 0 = inactive; ? = inconclusive; - = no result shown.

SMILES	APOBEC3G inh	PHOSPHO1 inh	esBAF inh	MITF TRPM1 HTS	APOBEC3A inh	Wnt act
Cc1ccc(N2CCN(/N=C/c3ccccc3[N+](=O)[O-])CC2)cc1	0	0	0	0	0	0
Cc1cccc(C(=O)Oc2ccc(/C=N/O)cc2)c1	0	0	75.8	126.6	0	0
CCC(=O)N(C)C[C@@H]1Oc2cc(C#CC3CCCC3)ccc2S(=O)(=O)N([C@@H](C)CO)C[C@H]1C	-	-	0	-	-	-
CN(C)S(=O)(=O)c1cccc(C(=O)N=C2N=C3C=CC(Cl)=CN3Cc3ccccc32)c1	0	0	-	0	0	63.5
CC(=O)O/N=C(\N)c1ccc(-c2csnn2)cc1	0	0	54.0	0	0	0
CCOC(=O)c1c(S(=O)(=O)N2CCCC(C)C2)c(C)n(C)c1C (stereo not given)	0	0	0	0	0	0
Cc1ccc(NC(=O)c2noc3c2CCC3)cc1C	-	0	-	0	-	33
CCOc1ccc(N2C(=O)c3ccccc3NC2(C)CC)cc1 (stereo not given)	0	-	0	124	0	?
COc1ccc(NC(=O)Nc2cccc(F)c2)c(OC)c1	0	0	0	0	0	0
O=C(C[C@H]1CC[C@@H]2[C@H](COC[C@@H](O)CN2CCc2ccccc2)O1)NCc1ccccc1	-	-	0	-	-	-
O=C(Nc1ccccc1Cl)c1ccc2nccnc2c1	0	0	0	103	0	0
CC(Sc1ccccc1)C(=O)NCCc1ccccc1 (stereo not given)	0	0	63	-	0	0
CC(=O)c1ccc(OCc2cc(C(=O)N3CCN4CCCC4C3)no2)cc1 (stereo not given)	0	0	0	0	0	0
Cc1ccc(NC(=O)c2sc3ccccc3c2Cl)nc1	0	0	0	0	0	0
Cc1noc(C)c1NC(=O)Nc1ccc2c(c1)C(=O)N([C@@H](C)CO)C[C@@H](C)[C@@H](CN(C)Cc1ccncc1)OCCCC[C@@H](C)O2	-	-	0	-	-	-
COc1ccc(Nc2nnc(Cc3ccncc3)c3ccccc23)c(OC)c1	0	0	52	0	0	0
COc1ccc(CNC(=O)[C@H](C)NC(=O)N2CCn3c2nc2ccccc23)cc1	0	70	0	0	0	0
N#C/C(=C\c1ccccn1)c1ccccn1	0	0	0	0	0	0
Cc1ccc(-c2ccc3c(c2)O[C@@H](CN(C)Cc2cncnc2)[C@@H](C)CN([C@H](C)CO)S3(=O)=O)cc1	-	-	0	-	-	-
Cc1ccc(C2=NN3C(C2)c2ccccc2OC32C(=O)Nc3ccccc32)cc1 (stereo not given)	0	0	-	0	0	-
CCn1c(C)nnc1SCC(=O)Nc1nccs1	0	0	0	0	0	0
CCOc1ccc(/C=N/n2nnnc2N)cc1O	0	62	0	0	0	0
c1ccc2oc(SCc3nc4ccccc4s3)nc2c1	0	0	-	0	0	-
Cc1noc(C)c1NC(=O)Nc1ccc2c(c1)C(=O)N([C@H](C)CO)C[C@H](C)[C@@H](CN(C)Cc1ccccc1)OCCCC[C@H](C)O2	-	-	0	-	-	-
Cc1nnc(SCC(=O)Nc2nc(-c3ccccc3)cs2)n1N	0	69	0	0	0	-
SMILES	APOBEC3G inh	PHOSPHO1 inh	esBAF inh	MITF TRPM1 HTS	APOBEC3A inh	Wnt act
CC(C)Cn1c(-c2ccncc2)n[nH]c1=S	0	0	0	0	0	0
O=C(Nc1nc2c(F)cc(F)cc2s1)C1CC1	0	0	49.3	-	0	0
Cc1ccccc1-c1nc(C#N)c(N2CCC(C)CC2)o1	0	0	0	0	0	0
COc1cc(C2C3=C(CC(C)(C)CC3=O)Nc3c2c(=O)[nH]c(=O)n3Cc2ccccc2)ccc1O (stereo not given)	0	0	-	0	0	32.6
COc1ccc(NC(=S)N2CCC(c3ccccc3)C2)cc1 (stereo not given)	0	0	?	108	0	?
CCC(=O)Nc1ccc2c(c1)OC[C@H](C)N(C(=O)COC)C[C@@H](C)[C@@H](OC)CN(C)C2=O	-	-	0	-	-	-
N#C[C@@H]1[C@@H](c2ccc(C#Cc3cccc(F)c3)cc2)[C@@H](CO)N1C(=O)C1CCCC1	-	-	49.7	-	-	-
CN(CCC#N)C(=O)COC(=O)c1c2c(nc3ccccc13)/C(=C\c1ccco1)CC2	-	-	56	0	-	0
CCc1ccc(NC(=O)c2ccc3nc(N)sc3c2)cc1	0	0	50	?	0	-
O=C(NCC1CC1)[C@H]1[C@H](CO)[C@H]2Cn3c(cccc3=O)[C@@H]1N2C(=O)c1ccc(F)cc1	-	-	0	-	-	-
CC(C)COc1ccc(CNC(=S)N/N=C/c2ccc([N+](=O)[O-])cc2)cc1	0	95.4	-	0	0	-
O=C(COc1ccccc1)Nn1cnc2ccccc21	0	97	0	0	0	0
c1ccc2c(c1)ncn2CCCOc1ccc2c(c1)CCC2	0	0	0	-	0	37.7
COc1cc2ccccc2cc1C(=O)NCC(c1cccs1)N(C)C (stereo not given)	0	0	-	123	0	0
CCCCNC(=O)c1onc(CSc2ccc(F)cc2)c1C(=O)O	0	0	0	0	0	0
Cc1cc(C(=O)COC(=O)c2ccc(N)c([N+](=O)[O-])c2)c(C)n1Cc1ccc2c(c1)OCO2	0	0	89	0	0	37
N#C[C@@H]1[C@@H](c2ccc(-c3cccnc3)cc2)[C@H](CO)N1C(=O)C1CC1	-	-	0	-	-	-
Cc1cccc(NC(=O)CSc2nc3ccccc3o2)c1	0	0	46.8	-	0	-
COc1ccc(NC(=O)Nc2ccc3c(c2)[C@H]2C[C@@H](CC(=O)N4CCOCC4)O[C@H](CO)[C@H]2O3)cc1	-	-	0	-	-	-
O=C(c1cccs1)N1CCC(c2ccccc2)C1 (stereo not given)	0	0	-	0	0	51
O=C(Nc1ccc(F)cc1F)c1ccc2c(=O)n3c(nc2c1)CCC3	0	-	0	0	0	0
C[C@H]1CN([C@@H](C)CO)S(=O)(=O)c2ccc(C#Cc3ccncc3)cc2O[C@H]1CN(C)C(=O)C1CCCCC1	-	-	0	-	-	-
CC(C)(C)C(=O)CSc1nnc(Nc2ccccc2)s1	0	0	74.0	0	0	0
CCOC(=O)c1ccc(NC(=O)c2cccc(S(=O)(=O)N3CCOCC3)c2)cc1	0	0	0	0	0	0
CCc1ccc(NC(=S)N2CCCC2)cc1	0	0	49	0	0	0
O=C(Cc1ccc(Br)cc1)N1CCN(c2ccccc2O)CC1	0	0	50.1	0	0	0
